This is a sample that favours compounds with a hit; in the whole collection about 2.6% have one here.
eIF4H inh: inhibitors of RNA binding by human eIF4H. inhibition, % at 35 µM. Q15056. AID 2012. 290,000 tested, 0.94% active. eIF4H fluorescence polarization binding assay;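 note: calls also rest on retests at 20 µM and on dose response follow-up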
MLLE-PAM2 inh: blocks PAM2 peptide binding to the PABP1 MLLE domain; P11940; GST-MLLE / FITC-PAM2 fluorescence polarization; 360,000 tested, 0.36% active; inhibition, % at 20 µM; in the data active = inhibition above about 35%, passing the limit was not always enough;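 note: plate controls were DMSO wells with GST-MLLE for no effect and wells lacking GST-MLLE protein for full effect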
PABP polyA inh: blocks human PABP binding to poly(A) RNA; P11940; fluorescence polarization; inhibition, % at 35 µM; 290,000 tested, 1% active; AID 2014;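 note: calls also rest on retests at 20 µM and on dose response follow-up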
PHOSPHO1 inh: PHOSPHO1 (human) inhibition. AID 1565. Q8TCT1. 290,000 tested, 1.1% active. inhibition, % at 13.3 µM. recombinant PHOSPHO1, absorbance phosphatase assay; in the data active = inhibition above about 60%
Target sequence (Q8TCT1 whole entry, looked up): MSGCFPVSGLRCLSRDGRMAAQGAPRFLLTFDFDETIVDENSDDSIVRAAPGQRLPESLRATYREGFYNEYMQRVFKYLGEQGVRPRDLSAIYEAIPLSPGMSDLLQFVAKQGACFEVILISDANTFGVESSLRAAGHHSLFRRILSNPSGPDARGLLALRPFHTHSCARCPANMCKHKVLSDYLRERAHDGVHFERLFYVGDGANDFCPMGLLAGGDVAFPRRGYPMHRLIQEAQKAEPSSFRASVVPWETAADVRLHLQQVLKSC
CRFR2-BP antag: CRF-BP/CRF-R2 complex antagonism. HEK293 CRF-R2/CRF-BP, CRF-induced calcium fluorescence. inhibition, % at 11.8 µM. 350,000 tested, 0.59% active. AID 588475;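 active = inhibition of the ligand-induced calcium signal above about 50% at the single tested concentration, limit read from the data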
The depositor's hits bear a star; u = inconclusive; x = no result shown. Unless noted, the rule behind the calls is not given here.

SMILES	eIF4H inh	MLLE-PAM2 inh	PABP polyA inh	PHOSPHO1 inh	CRFR2-BP antag
CC(=O)c1cccc(NC(=O)C2Cc3c(-c4ccco4)ccnc3O2)c1 (stereo not drawn)	x	-14	x	x	x
CN(c1ncc(C(F)(F)F)cc1Cl)N1C(=O)c2cccc([N+](=O)[O-])c2C1=O	-7	-9	-5	47	-26
CCOC(=O)c1cc(S(=O)(=O)NC2CCC(C)CC2)cn1C (stereo not drawn)	x	0	x	64*	-8
Cc1ccccc1-c1cc2nc(-c3ccc([N+](=O)[O-])cc3)cc(=O)n2[nH]1	-1	18	0	48	71*
O=c1[nH]ncc(N/N=C\c2ccncc2)c1Cl	-9	0	-1	16	7
O=C(CCC(=O)c1cccs1)NCc1ccc(Cl)cc1	-12	-9	15	8	-4
Nc1ncnc2c1ccn2[C@H]1CN(Cc2ccc(Cl)cc2)C[C@@H](CO)O1	x	-3	x	x	x
Cc1cc(C)cc(N(C(=O)Cn2nnc(-c3ccccc3)n2)C(C(=O)NC2CCCCC2)c2ccccn2)c1 (stereo not drawn)	5	15	12	-4	-23
Cc1ccc(NC(=S)NNC(=S)NCc2ccccc2)cc1	6	34	6	75*	-76
CCc1nc2ccc(C(=O)Nc3ccc(Cl)c(Cl)c3)cn2c1N(C)Cc1ccc(OC)cc1	x	-27	x	x	x
Cc1ccc(NC2=CC(=O)CC(c3ccco3)C2)c(N)c1 (stereo not drawn)	104*	-4	99*	-14	-3
O=C1CSc2ccc(S(=O)(=O)NCc3ccccc3Cl)cc2N1	-5	1	3	28	-3
O=C(NN1C(=O)/C(=C/c2ccc(O)cc2)SC1=S)c1ccccc1O	63	-148	53*	6	-12
O=C(O)c1cccc(-c2ccc(/C=N/NC(=O)C3COc4ccccc4O3)o2)c1 (stereo not drawn)	72*	-5	12	-23	-4
CCCCN(C(=O)c1cccc(S(=O)(=O)N2CCOCC2)c1)c1c(N)n(CCC)c(=O)[nH]c1=O	13	-4	52*	2	-3
CN1CCC(N2CCN(C3CN(C4CCCCC4)S(=O)(=O)C3)CC2)CC1 (stereo not drawn)	x	5	x	x	x
COc1c(S(=O)(=O)NCCCN2CCOCC2)ccc(Cl)c1Cl	-1	45*	3	10	-3
N#Cc1cnn2c(-c3ccc(Cl)cc3Cl)ccnc12	2	16	-2	37	3
COc1cc(NS(=O)(=O)c2ccc(NC(C)=O)cc2)nc(OC)n1	14	6	5	0	29
COc1cc(/C=N/NC(=O)C(=O)NCc2ccco2)cc(Br)c1O	84	8	6	85*	3
O=C(OCCN1C(=O)c2ccccc2C1=O)c1cccc(OC(F)F)c1	-3	-5	-3	18	100*
O=C1/C(=C\c2ccc(Br)o2)SC(=Nc2ccccc2)N1c1ccccc1	55*	9	12*	24	-14
Cc1noc(C)c1COC(=O)c1cc(C)n(-c2ccccc2)c1C	5	-3	6	14	50*
Cc1ccc2c(c1)c1n[nH]c(=S)nc1n2CCc1ccccc1	-4	41*	6	-16	-7
CC1(C(=O)Nc2ccc(Cl)cc2)Cc2c(-c3cccc(C(F)(F)F)c3)ccnc2O1 (stereo not drawn)	x	1	x	x	x
SMILES	eIF4H inh	MLLE-PAM2 inh	PABP polyA inh	PHOSPHO1 inh	CRFR2-BP antag
Cc1cc(C)n2[nH]c(=O)c(N=Nc3cccc(Cl)c3)c2n1	12	-8	1	-36	14
S=C(c1ccc(-c2ccc(Cl)c(Cl)c2)o1)N1CCOCC1	9	22	-5	13	-33
C=C(C)C(=O)Nc1ccc2c(c1)OCCOCCOCCO2	90*	1	49*	22	-2
CCc1ccc(NC(=O)Cn2nc(C(=O)O)c3ccccc3c2=O)cc1	-16	-22	-11	26	58*
CCC(=O)Nc1ccc(C(=O)Nc2cccnc2)cc1	52*	-12	98*	26	5
S=c1[nH]nc(-c2cccnc2)n1/N=C/C=C/c1ccco1	96*	-15	72	-86	4
COc1ccc(C2CC(c3cccs3)=NN2C(=O)c2ccccc2)cc1OC (stereo not drawn)	1	4	-15	14	52*
CNC[C@@H]1Oc2cc(Br)ccc2S(=O)(=O)N([C@@H](C)CO)C[C@H]1C	x	8	x	x	-17
COc1ccc(N2CCN(c3cc(C(=O)Nc4cc(OC)c(OC)c(OC)c4)ncn3)CC2)cc1OC	x	-2	x	x	x
Cc1ccc[n+](-c2nc([O-])sc2/C=N/Nc2ccc([N+](=O)[O-])cc2)c1	117	60*	83	-176	1
COc1ccccc1/C=c1\sc2nc(-c3ccco3)nn2c1=O	90*	-3	62*	33	-9
COc1ccc(C(C)=O)cc1CN1C(=O)C(C)ON=C1c1cccc(C(F)(F)F)c1 (stereo not drawn)	x	-5	x	x	x
COc1cc(C2CC(=O)Oc3c2c(=O)n(C)c2ccccc32)ccc1O (stereo not drawn)	64*	3	23	2	-17
Cc1ccc(C(CCN(Cc2ccccc2)C(=O)c2ccco2)c2ccco2)cc1 (stereo not drawn)	40	0	-2	-2	-15
O=C(Nc1cccc(S(=O)(=O)N2CCCCC2)c1)c1ccccc1NS(=O)(=O)c1ccc(F)cc1	-3	-12	10	-6	85*
CC(C)n1nc(C(=O)Oc2cccc(Cl)c2Cl)c2ccccc2c1=O	3.7*	-7	60*	6	-33
O=C1N=C(N2C=CC(=C3C=CNC=C3)C=C2)/C(=C/N=NC(=O)c2ccccc2O)S1	x	48*	x	13	6
Cc1cc([N+](=O)[O-])c2ccccc2c1NS(=O)(=O)c1ccccc1	x	-3	x	x	119*
CSc1ccccc1C(=O)Nc1cccc([N+](=O)[O-])c1	7	0	6	57	3
CCCN(CCC)C(=S)NC(=O)c1ccc(-c2ccccc2)cc1	18	39*	6	40	-4
O=C(NCc1cccc(Cl)c1)c1cnccn1	34*	3	54	36	5
COc1ccc(C2=NN(C(=O)c3ccco3)C(c3cccs3)C2)cc1OC (stereo not drawn)	x	-11	x	x	4
CCOc1ccc2[nH]c(=O)c(C(c3nnnn3Cc3ccco3)N3CCCC(C)C3)cc2c1 (stereo not drawn)	30*	-13	51	-21	-9
CCCCCCc1cc2cc(C(N)=O)c(=N)oc2cc1O	96*	x	108*	11	x
COc1ccccc1C(=O)NCCN1CCCC1	x	-1	x	x	-2
COCCNC(=O)C1CCCN(Cc2ccccc2-c2ccccc2)CC1 (stereo not drawn)	x	0	x	x	x
C[C@@H]1CCCCO[C@H](CN(C)C(=O)c2ccccc2)[C@@H](C)CN([C@H](C)CO)C(=O)c2cc(NC(=O)c3ccncc3)ccc2O1	x	1	x	x	-6
Fc1ccc(NC(=S)N2CCCc3ccccc32)cc1	25	31	34	95*	-39
